# Laboratory results from PubChem BioAssay.
# Unmarked numbers belong to inactive results. The rule behind the calls is not given here.
# Molecular target: Pantothenate synthetase (Mycobacterium tuberculosis (strain ATCC 25618 / H37Rv)) (UniProt P9WIL5)
# Assay: Recombinant Mtb pantothenate synthetase (PanC) inhibitors, coupled enzyme, confirmatory (AID 375);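 note: 0% = full reaction with vehicle and 100% = no enzyme background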
# Details: coupled enzyme assay; at 10 µM, active compounds read high
# Sequence of Pantothenate synthetase (Mycobacterium tuberculosis (strain ATCC 25618 / H37Rv)) (P9WIL5 whole entry, looked up): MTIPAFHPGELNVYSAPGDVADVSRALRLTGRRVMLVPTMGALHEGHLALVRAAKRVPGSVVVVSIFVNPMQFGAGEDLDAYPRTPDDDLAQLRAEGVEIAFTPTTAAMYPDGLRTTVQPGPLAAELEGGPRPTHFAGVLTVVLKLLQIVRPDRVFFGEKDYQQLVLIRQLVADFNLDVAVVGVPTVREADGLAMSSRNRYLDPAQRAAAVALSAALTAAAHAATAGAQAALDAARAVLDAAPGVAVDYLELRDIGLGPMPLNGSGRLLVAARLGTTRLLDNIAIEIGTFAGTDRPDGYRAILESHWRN
row,SMILES,inhibition
1,Fc1cccc2sc(Nc3nnc(-c4ccco4)o3)nc12,8%
2,Cc1cc(C)n(C(=O)C23CC4CC(CC(C4)C2)C3)n1,0%
3,COC(=O)CN(c1ccc2c(c1)OCO2)S(C)(=O)=O,4%
4,CCCC1O[C@@H]2C[C@H]3[C@@H]4CCC5=CC(=O)C=C[C@]5(C)[C@H]4[C@@H](O)C[C@]3(C)[C@]2(C(=O)CO)O1 (some centres undefined),4%
5,Cc1ccc(C2CC(c3ccc(C)cc3)n3nc(N)nc3N2)cc1 (centres undefined),5%
6,Cc1ccc(C(=O)NC2CC3CCCC(C2)N3C(=O)NC2CCCCC2)cc1 (centres undefined),8%
7,O=C(NC(C(=O)c1ccccc1)N1CCOCC1)c1cccs1 (centres undefined),0%
8,CN1CCN(c2nc3c(c(=O)[nH]c(=O)n3C)n2CCOc2ccccc2)CC1,0%
9,CC(C)(C)n1nc2c(c1NC(=O)COc1ccc(Cl)cc1)CSC2,0%
10,CCc1c(C)nc2ncnn2c1N1CCC(C(=O)NCc2cccc(OC)c2)CC1,0%
11,CCN(C1CCCCC1)S(=O)(=O)c1ccc(OC)c(C)c1,0%
12,Cc1ccc(OC(=O)CCC(=O)OCCCC(F)(F)C(F)(F)F)cc1,3%
13,COc1ccc2c(c1)c1c(n2C(C)=O)C(OC(C)=O)=NCC1,0%
14,Cc1ccccc1C(=O)NC1CCN(CC(=O)Nc2nccs2)CC1,0%
15,CCOC(=O)c1ccc(NC(=O)Nc2ccn(C)n2)cc1,0%
16,Cn1cccc1Cc1nnc(SCC(=O)N2CCOCC2)n1-c1ccc(F)cc1,0%
17,CCCCn1c(SCC(=O)OCC)nc2c1c(=O)[nH]c(=O)n2C,2%
18,CCOC(=O)N1CCC(=C2c3ccc(Cl)cc3CCc3cccnc32)CC1,5%
19,CCn1cnc2cc(NCc3cccc(OC)c3O)ccc21,12%
20,Cc1ccc2[nH]c(=O)c(C(c3nnnn3CCc3ccccc3)N3CCOCC3)cc2c1 (centres undefined),6%

row,SMILES,inhibition
1,CC(=O)N1C(=O)N(C)C2C1N(C(C)=O)C(=O)N2C (centres undefined),1%
2,CC(=O)c1ccc(N2CCN(C(=O)c3cc(C)on3)CC2)cc1,0%
3,COc1ccc(CC(=O)Nc2ccc(-c3nnc(-c4ccc(C)cc4)o3)cc2)cc1,4%
4,Cc1ccc(C)c(S(=O)(=O)C(C#N)c2nc3ccccc3nc2N2CC(C)OC(C)C2)c1 (centres undefined),0%
5,O=C1c2ccccc2C(O)(Cc2ccccc2)N1Cc1ccco1 (centres undefined),2%
6,O=c1cc(CN2CCN(c3ccc(F)cc3)CC2)nc2sccn12,0%
7,O=C(NCC(=O)N(c1cnc2ccccc2c1)C(C(=O)NC1CCCC1)c1ccncc1)c1ccco1 (centres undefined),0%
8,CC(=O)NCCOc1cccc(OCCNC(C)=O)c1,2%
9,CN(c1ccccc1)S(=O)(=O)c1ccc(C(=O)OCC(=O)NCc2ccco2)cc1,5%
10,CCCOc1ccc(N2CC(C(=O)Nc3ccc4c(c3)OCO4)CC2=O)cc1 (centres undefined),6%
11,C=COCCNC(=O)Nc1ccc(Cl)c(Cl)c1,0%
12,CC(C)CNC(=O)c1c(N)n(/N=C/c2ccccn2)c2nc3ccccc3nc12,0%
13,O=C(C1CCCO1)N1CCc2ccccc21 (centres undefined),10%
14,CCN(CC)CCCn1c(=S)[nH]c2cc(Cl)ccc2c1=O,0%
15,COc1ccccc1CC(=O)NCc1ccc2c(c1)OCO2,0%
16,CCN(CC)C(=O)CSc1nc2ccc(NC(=O)CSc3nccn3C)cc2s1,7%
17,COc1ccc(C2C(C(=O)NCCN3CCOCC3)c3ccccc3C(=O)N2C2CCCCC2)cc1 (centres undefined),0%
18,CCOC(=O)N1CCC(NC(=O)CSCc2nc(-c3cccc(OC)c3)oc2C)CC1,0%
19,CC(C)(C)c1cc(C(=S)N2CCN(CCO)CC2)cc(C(C)(C)C)c1O,5%
